Assay outcomes as filed in PubChem.
Only some compounds are listed: those with a hit (about 1.3% of all), similar ones and a draw of the others.
CCHF vOTU inh-1: CCHFV vOTU protease inhibition | inhibition, % at 11.5 µM | Pep-AMC fluorescence | actives 0.55% (n = 370,000); note: 0% = vehicle wells with enzyme and 100% = no enzyme wells
3CLpro inhibitor: SARS-CoV 3CLpro protease inhibition. P0C6X7. recombinant SARS-CoV 3CLpro, quenched FRET peptide cleavage. inhibition, % at 6 µM. actives 0.14% (n = 290,000); in the data active = inhibition above about 12%
VHR inh abs: DUSP3 (human) phosphatase inhibition | recombinant VHR phosphatase, pNPP absorbance | inhibition, % at 13.3 µM | actives 0.52% (n = 290,000) | AID 1654; in the data active = inhibition above about 50%
Target sequence (P51452 whole entry, looked up): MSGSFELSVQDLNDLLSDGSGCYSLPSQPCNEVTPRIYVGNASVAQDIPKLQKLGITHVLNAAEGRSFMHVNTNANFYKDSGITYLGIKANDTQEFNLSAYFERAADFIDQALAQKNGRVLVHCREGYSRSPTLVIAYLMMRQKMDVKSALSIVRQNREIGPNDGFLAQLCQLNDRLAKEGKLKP
PriA SSB inh: K. pneumoniae PriA-SSBct interaction inhibition | AID 1272365 | AlphaScreen SSBct-PriA binding, biotinylated peptide | actives 0.6% (n = 430,000) | inhibition, % at 33 µM; in the data active = inhibition mostly above about 37%, no sharp cut-off; inactive = mostly below about 20%;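 note: plate controls were negative control peptide for no effect and reference peptide for full effect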
Mtb hypoxia inh: Mtb hypoxia fluorescent reporter inhibition | fluorescence inhibition, % (no concentration beside the values) | AID 1159583 | actives 0.1% (n = 300,000) | M. tuberculosis hypoxia-regulated fluorescent reporter, fluorescence; in the data active = fluorescence inhibition mostly above about 23%, no sharp cut-off; inactive = mostly below about 17%
CCHF vOTU inh-2: CCHFV vOTU protease inhibition, confirmation; shares compounds with CCHF vOTU inh-1; Recombinant CCHFV vOTU, Pep-AMC fluorescence; inhibition, % at 11.5 µM; actives 17% (n = 1,900)
The depositor's hits bear a star; ! = not confirmed by another sample. Cut-off read from the data, not from the text of the source, unless noted: active = inhibition above about 30%; inactive = the rest.

What do the screens show for `CCOC(=O)c1c(C)[nH]c(C(=O)CN(C)CC(=O)Nc2ccccc2C(F)(F)F)c1C`?
CCHF vOTU inh-1: 31*; PriA SSB inh: 6; Mtb hypoxia inh: -1; CCHF vOTU inh-2: 0

Results for c1ccc(-c2nc(-c3ccccn3)nc(-c3ccccn3)n2)nc1 ?
CCHF vOTU inh-1: 1; 3CLpro inhibitor: 5; VHR inh abs: 19; PriA SSB inh: -12; Mtb hypoxia inh: 4

How did CN(CC(=O)Nc1ccccc1Cl)C(=O)COC(=O)c1ccc([N+](=O)[O-])s1 do in these assays?
CCHF vOTU inh-1: 78*; PriA SSB inh: 12; Mtb hypoxia inh: 16; CCHF vOTU inh-2: 39*

What do the screens show for `Cc1ccc(-c2nn(-c3ccccc3)cc2C=C2SC(=S)N(CCS(=O)(=O)O)C2=O)cc1`?
CCHF vOTU inh-1: 16

How did Cc1cc(C)c2sc(N(CCCN(C)C)C(=O)c3ccc(Br)s3)nc2c1 do in these assays?
CCHF vOTU inh-1: 31*; 3CLpro inhibitor: -1; VHR inh abs: 15; PriA SSB inh: 2; CCHF vOTU inh-2: 4

How did COC(=O)N/N=C1/C/C(=N\NC(=O)OC)c2ccccc21 do in these assays?
CCHF vOTU inh-1: 89*; 3CLpro inhibitor: -4; VHR inh abs: 16; CCHF vOTU inh-2: 72*

How did COc1ccccc1N(C(C)=O)C1=C(Cl)C(=O)c2ccccc2C1=O do in these assays?
CCHF vOTU inh-1: 91*; CCHF vOTU inh-2: 83*

How did Cc1ccc(NC(=O)C(=O)NC[C@@H](c2cccn2C)N(C)C)cc1F do in these assays?
PriA SSB inh: -2

What do the screens show for `O=C(Nc1c2c(nn1-c1ccc(Cl)cc1)CS(=O)(=O)C2)c1ccc2c(c1)OCO2`?
CCHF vOTU inh-1: 1; 3CLpro inhibitor: 0; VHR inh abs: 3; PriA SSB inh: -13; Mtb hypoxia inh: 8

What do the screens show for `Cc1nc2c(OCc3ccc(C(F)(F)F)cc3)cccn2c1N(C)C(=O)CCC1CCCC1`?
CCHF vOTU inh-1: 33*; CCHF vOTU inh-2: 4

How did c1ccc(-c2cn(CC3CCC(Cn4cc(-c5ccccn5)nn4)O3)nn2)nc1 (stereo not given) do in these assays?
Mtb hypoxia inh: 6

How did O=C(N/N=C/c1ccc(-c2ccc(S(=O)(=O)Nc3ncccn3)cc2)o1)c1cc2ccccc2cc1O do in these assays?
CCHF vOTU inh-1: 41*; 3CLpro inhibitor: -3; VHR inh abs: 21; CCHF vOTU inh-2: -2

Results for CCn1ccnc1CN1CCc2sccc2C1 ?
PriA SSB inh: 1

Results for C(=NN=Cc1cccs1)c1cccs1 ?
PriA SSB inh: 4; Mtb hypoxia inh: 14

How did CC(C)C[C@@H](CN1CCC[C@@H]1CN1C(=S)NC[C@@H]1Cc1ccc(O)cc1)N1C[C@H](Cc2ccc(O)cc2)N(CCc2ccccc2)C1=S do in these assays?
CCHF vOTU inh-1: 30*; CCHF vOTU inh-2: -22

Results for Cc1ccc(CN2C(=O)C[C@@H](NC(=O)OCC3c4ccccc4-c4ccccc43)C/C=C\C2c2ccc(C)cc2)cc1 (stereo not given in full) ?
CCHF vOTU inh-1: 32*; PriA SSB inh: 0; Mtb hypoxia inh: -8; CCHF vOTU inh-2: -9

What do the screens show for `CSc1ccc(-c2nc(CN3CCCCC3c3cccnc3)c(C)o2)cc1` (stereo not given)?
CCHF vOTU inh-1: 32*; 3CLpro inhibitor: 0; VHR inh abs: 48; PriA SSB inh: 9; Mtb hypoxia inh: 4; CCHF vOTU inh-2: -18

How did O=C(NCCc1nc2c(c(C(F)(F)F)n1)CCCC2)NCc1cccs1 do in these assays?
PriA SSB inh: 2

How did O=C(CCC(=O)Nc1ccc(Cl)cc1Cl)N/N=C/c1ccc([N+](=O)[O-])o1 do in these assays?
CCHF vOTU inh-1: 39*; 3CLpro inhibitor: 3; VHR inh abs: 1; CCHF vOTU inh-2: -5

What do the screens show for `COc1cccc(NC(=O)/C=C/c2ccc(S(=O)(=O)N3CCOCC3)cc2)c1`?
CCHF vOTU inh-1: 30*; PriA SSB inh: 3; Mtb hypoxia inh: 9; CCHF vOTU inh-2: -17

How did COc1cc(/C=N/Nc2nncn2N)ccc1OCc1c(C)no[n+]1[O-] do in these assays?
CCHF vOTU inh-1: 97*; 3CLpro inhibitor: 2; VHR inh abs: 6; PriA SSB inh: inactive; CCHF vOTU inh-2: -8

How did CC(C)C[C@H]1CN([C@@H](Cc2ccc(O)cc2)CN2CCC[C@@H]2CN2C(=S)NC[C@@H]2Cc2ccccc2)C(=S)N1CC1CCCCCC1 do in these assays?
CCHF vOTU inh-1: 9

How did Cc1ccc(S(=O)(=O)NC2=C(N3CCN(c4ccccc4F)CC3)C(=O)c3ccccc3C2=O)cc1 do in these assays?
CCHF vOTU inh-1: 53*!; 3CLpro inhibitor: -3; VHR inh abs: 34; PriA SSB inh: 65; CCHF vOTU inh-2: 26

Results for Cn1nc(CNS(=O)(=O)c2cccc(C(F)(F)F)c2)c2c1CCOC2 ?
PriA SSB inh: -6

How did CCOC(=O)c1sc(N2C(=O)C(O)=C(C(=O)c3ccco3)C2c2cccc([N+](=O)[O-])c2)nc1C (stereo not given) do in these assays?
CCHF vOTU inh-1: 19; 3CLpro inhibitor: 10; VHR inh abs: 10; PriA SSB inh: 0; Mtb hypoxia inh: 1

What do the screens show for `CCOC(=O)c1oc2c(c1C)C(=O)CCC2`?
CCHF vOTU inh-1: -1; 3CLpro inhibitor: 1; VHR inh abs: 2; PriA SSB inh: -4; Mtb hypoxia inh: 6

How did CC(=O)NC1=C(NC2CCS(=O)(=O)C2)C(=O)c2ccccc2C1=O (stereo not given) do in these assays?
CCHF vOTU inh-1: 42*; 3CLpro inhibitor: 0; VHR inh abs: 9; PriA SSB inh: -5; Mtb hypoxia inh: 16; CCHF vOTU inh-2: 2

How did CC(=O)NS(=O)(=O)c1ccc(Nc2ccc([N+](=O)[O-])c3nonc23)cc1 do in these assays?
CCHF vOTU inh-1: 30*; 3CLpro inhibitor: -2; VHR inh abs: 4; PriA SSB inh: -5; Mtb hypoxia inh: 38*; CCHF vOTU inh-2: 13

What do the screens show for `COc1cc([N+](=O)[O-])c(OC)cc1Nc1ccccc1C(=O)O`?
CCHF vOTU inh-1: 15

What do the screens show for `CCc1ccc([C@H]2[C@@H]3C(=O)C[C@@H]4C(=O)N(CC)C(=O)[C@@H]4[C@@H]3CN2S(=O)(=O)c2ccc(C)cc2)cc1`?
CCHF vOTU inh-1: 1

Results for CCOC(=O)c1c(C)[nH]c(C2=NNC(=Nc3ccccc3)SC2)c1C ?
CCHF vOTU inh-1: -3; 3CLpro inhibitor: 0; VHR inh abs: 0; PriA SSB inh: 32; Mtb hypoxia inh: -1

What do the screens show for `CCCNS(=O)(=O)c1ccc(Oc2ncc(C(F)(F)F)cc2Cl)cc1`?
CCHF vOTU inh-1: 31*; 3CLpro inhibitor: 2; VHR inh abs: -16; PriA SSB inh: -25; Mtb hypoxia inh: -5; CCHF vOTU inh-2: -2

How did O=c1[nH]c2c(s1)C(c1ccco1)C1C3CCC(C3)C1S2 (stereo not given) do in these assays?
CCHF vOTU inh-1: 32*; 3CLpro inhibitor: -1; VHR inh abs: 32; PriA SSB inh: 5; Mtb hypoxia inh: 17; CCHF vOTU inh-2: -10

What do the screens show for `CCc1cccc(NC(=O)Cn2c(C)cc(C)c(S(=O)(=O)c3ccccc3)c2=O)c1`?
PriA SSB inh: -2

What do the screens show for `O=C(O)CSc1cc(NS(=O)(=O)c2ccc(Cl)cc2)c2ccccc2c1O`?
CCHF vOTU inh-1: 104*; 3CLpro inhibitor: 9; VHR inh abs: 41; PriA SSB inh: -2; CCHF vOTU inh-2: 95*
